RXFP1 ag: RXFP1 (human) receptor agonism; HEK293T-RXFP1 cAMP TR-FRET, 30 min; response scale: percent of porcine relaxin response, buffer zero; actives 0.3% (n = 370,000); AID 2676; Q9HBX9; Potency, µM (top dose mostly 57.5 µM), for inactives: top-dose activation, usual class: activators; active = well fitted activation curve with a large enough effect; inconclusive = small, poorly fitted or top-dose-only effect; note: potency is the fitted concentration of half-maximal effect; nearly all actives have a fitted effect of over 60% in size
Target sequence (Q9HBX9 whole entry, looked up): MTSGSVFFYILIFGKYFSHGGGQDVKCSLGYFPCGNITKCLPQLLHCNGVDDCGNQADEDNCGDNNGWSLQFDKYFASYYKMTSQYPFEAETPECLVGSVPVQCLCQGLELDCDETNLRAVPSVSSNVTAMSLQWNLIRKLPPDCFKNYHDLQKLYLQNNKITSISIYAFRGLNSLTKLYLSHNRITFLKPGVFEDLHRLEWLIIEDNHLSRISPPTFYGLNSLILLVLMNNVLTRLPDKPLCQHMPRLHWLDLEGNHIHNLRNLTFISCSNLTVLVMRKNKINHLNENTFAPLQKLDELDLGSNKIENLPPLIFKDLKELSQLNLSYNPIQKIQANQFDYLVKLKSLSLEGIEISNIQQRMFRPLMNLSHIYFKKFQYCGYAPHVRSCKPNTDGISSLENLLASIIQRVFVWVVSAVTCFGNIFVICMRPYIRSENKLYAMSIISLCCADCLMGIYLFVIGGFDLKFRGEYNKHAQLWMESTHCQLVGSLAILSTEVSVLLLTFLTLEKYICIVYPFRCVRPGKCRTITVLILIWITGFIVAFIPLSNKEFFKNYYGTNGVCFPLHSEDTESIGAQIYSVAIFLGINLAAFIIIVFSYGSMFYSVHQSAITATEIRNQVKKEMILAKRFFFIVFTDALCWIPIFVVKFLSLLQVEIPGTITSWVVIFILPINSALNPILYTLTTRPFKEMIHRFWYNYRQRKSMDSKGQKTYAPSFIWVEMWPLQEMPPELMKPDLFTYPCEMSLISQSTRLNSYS
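cAMP rise read by TR-FRET after 30 min, 37C compound exposure (up to 58 uM) in RXFP1-transfected HEK293 cells with Ro 20174 present. EC50 from Hill-equation fits, with 29 nM porcine relaxin as 100% and buffer as basal.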
Akt phos inh: blocks phosphorylation of Akt; actives 0.32% (n = 360,000); activity change, % for hits at 50 µM; Neuro2A IGF-stimulated pAkt S473 HTRF, 20 min; active compounds read low; AID 651550; in the data active = activity change below about -80%; inconclusive = mostly about -51% to -80%
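Neuro2A cells (4,500/well, DMEM with 0.5% FBS) were treated with compound at a single 50 µM final concentration, stimulated with 6 nM IGF for 20 min at 37 °C, and lysed. Phospho-Akt Ser473 was read by HTRF as 665/615 ratio ×10^4.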
KCNH2 WT inh: blocks the wildtype human KCNH2 potassium channel. Q12809. U2OS, BacMam KCNH2, thallium flux FluxOr; active compounds read low. activity change, % at 1.84 µM. actives 0.37% (n = 340,000);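 active = maximum activity change below -70%; inconclusive = maximum activity change between -70% and -50%; inactive = maximum activity change above -50%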
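U2OS cells were transduced with wild-type KCNH2 virus (2.03 x 10^8 / mL) for 4 h at room temperature, then cultured overnight at 37 C. Thallium flux was read with FluxOr dye. Rate constants were normalized to DMSO controls.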
KCNH2 3.1 block: KCNH2 3.1 (human) potassium channel inhibition. U2OS KCNH2 3.1, thallium flux FluxOr; active compounds read low. activity change, % (tested at about 1.8 µM). actives 0.95% (n = 340,000). AID 720553;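 active = maximum activity change below -70%; inconclusive = maximum activity change from -70% to -50%; inactive = maximum activity change above -50%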;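 note: thallium influx rate constant from kinetic fluorescence after stimulation buffer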
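We transduce U2OS cells with the mutant 3.1 virus, culture them overnight, load FluxOr with Red40 quencher for 45 min, then add stimulation buffer and read kinetically for 2 min to derive a normalized rate constant.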
RXFP1 antagonist: antagonists of human relaxin receptor RXFP1; AID 1259400; Q9HBX9; HEK293-RXFP1, relaxin-stimulated cAMP HTRF, 30 min; active compounds read low; actives 0.59% (n = 350,000); activity change, negative = inhibition, % at 57.5 µM;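 active = activity change of -60% or lower, but not beyond a set lower limit; inconclusive = change between -60% and -40%, or beyond the set limit; inactive = change above -40%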
Starred values were filed as active, the others as inactive; i = inactive; ? = inconclusive; · = not tested or not shown. Shown are actives, neighbours in structure and some others; about 1.7% of the full set was active somewhere. % is set by controls: 0 for no effect and ±100 for the full control effect.

SMILES | RXFP1 ag | Akt phos inh | KCNH2 WT inh | KCNH2 3.1 block | RXFP1 antagonist
COc1ccc(-c2[nH]c(-c3cccc(OC)c3)nc2SCC(=O)NCc2ccco2)cc1 | 1% | i | -11 | -105* | ·
Oc1c(Br)cc(Br)cc1/C=N/NC(=S)N[C@H]1CC2C=CC1C2 (stereo partly drawn) | 0% | i | -4 | -2 | -72*
COc1ccc2c(c1)OC[C@H]1[C@H]2N2C(=O)CN(Cc3ccc(C)cc3)C(=O)[C@@]2(C)[C@H]1c1ccccc1 | 2% | i | -5 | -89* | ·
COc1ccc(C(=O)NC(=S)N2CC(C)OC(C)C2)cc1 (stereo not drawn) | 4% | i | -13 | -5 | 0
CCCc1nc2c(s1)CCc1onc(-c3cccc([N+](=O)[O-])c3)c1-2 | 0% | i | 15 | -9 | ·
Cc1ccc([N+](=O)[O-])c(OCCN2CCC(Cc3ccccc3)CC2)c1 | 1% | i | -4 | -93* | -26
COc1ccc(Cn2nc(-c3ccccc3)c(N3CCCCC3)cc2=O)cc1 | 0% | i | -14 | ? | -12
CCn1c2c(c(=N)c3c1CCC3)CCCC2 | 6% | i | 2 | 32 | 5
COc1cc(/C=N/NC(=O)CNC(=O)c2ccncc2)ccc1O | -6% | i | 13 | 0 | -8
COCc1cc(CN(C)C(=O)C2CCC(=O)N(Cc3cccc(OC)c3)C2)[nH]n1 (stereo not drawn) | -1% | i | 0 | 0 | -78*
COC(=O)N/N=C/c1ccc(OCCSc2ccc(Cl)cc2)c(OC)c1 | -2% | i | 17 | -4 | ·
N#Cc1cc(C#N)c(SCC(=O)NCC2CCCO2)nc1N (stereo not drawn) | 5% | i | 1 | 17 | -3
CCS(=O)(=O)c1nc(S(=O)(=O)c2ccc(C)cc2)c(N2CCN(C)CC2)s1 | 25µM* | · | -6 | 5 | 6
CCOC(=O)C1CCCN(C(=O)c2ccccc2NC(=O)c2nsc3ccccc23)C1 (stereo not drawn) | 14% | · | · | · | -2
O=C(O)c1cccc(-c2ccc(/C=N/NC(=O)C3COc4ccccc4O3)o2)c1 (stereo not drawn) | 1% | i | 3 | 6 | 1
O=C1C=CC(=O)N1CCNc1ncc(C(F)(F)F)cc1Cl | 3% | i | i | 7 | ?
CCOC(=O)C1(CCCc2ccccc2)CCN(Cc2cn(CC)nc2C)CC1 | 4% | i | -17 | -93* | -4
N#C/C(=C\c1ccccc1Br)C(=O)NC1CC1 | -2% | i | 0 | -195* | -5
O=C1NC(=Nc2ccc(O)cc2)S/C1=C/c1ccco1 | -1% | i | 21 | -1 | -61*
NC(=O)c1cc(S(=O)(=O)NCc2cccs2)cs1 | 2% | i | -13 | -70* | -9
CCCCN(C)CC(O)Cn1cc(/C=C/C(=O)c2cccs2)c2ccccc21 (stereo not drawn) | 1% | i | 0 | -14 | ?
CC(C)CNS(=O)(=O)c1ccc(CCC(=O)N2CCC(C(N)=O)CC2)cc1 | 1% | i | 4 | -113* | 8
CC/C(=N\NC(=O)c1nnn(-c2nonc2N)c1CN(C)c1ccccc1)c1ccccc1 | 3% | · | -2 | -5 | -102*
OCCC1CN(CC#Cc2ccccc2)CCN1C1CCCC1 (stereo not drawn) | 0% | i | 12 | 8 | 2
COc1ccc2ccccc2c1/C=N/n1cnnc1 | 1% | i | 3 | 11 | 15
COC(=O)C1=C(C)N(c2ccccc2)/C(=C/c2ccco2)C1=O | -3% | i | -3 | -73* | -9
CCc1ccc(N2CCN(CCNC(=O)Nc3ccc(OC)cc3)CC2)cc1 | ? | i | -26 | -94* | -4
Cc1[nH]c(-c2ccc(F)cc2)cc1C(=O)N1CCN(c2ccc(Cl)cc2)CC1 | 0% | i | · | ? | -1
C=CCN(CC=C)Cc1ccc(C(=O)OC)o1 | 2% | -110%* | 6 | 14 | -9
C=CCN1C(=O)CSc2ccc(C(=O)NC3CCCCC3)cc21 | -4% | i | -3 | 1 | 10
